Screening data deposited in PubChem by National Center for Advancing Translational Sciences (NCATS).
The list is not random: actives were taken first. Their share in the collection is about 21%.
DT40 TDP1 no CPT = qHTS for Inhibitors of human tyrosyl-DNA phosphodiesterase 1 (TDP1): qHTS in cells in absence of CPT | DT40 Tdp1-/- hTDP1 cells, no CPT, ATP luminescence, 48 h | Potency, µM (doses to about 46.2 µM), for inactives: at the top dose activity change, negative = growth inhibition, most hits filed as inhibitors | hit rate 15% among 420,000 | AID 686978, 2013; further: potency means the concentration at half of the fitted maximal effect; nearly all actives have a fitted effect of over 55% in size
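Growth kinetics read by CellTiter-Glo luminescence after ≥48 hr at 37 °C. Cells: DT40 Tdp1-/- stably carrying human TDP1, 400 per well, compound exposure in the absence of CPT (DMSO vehicle).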
Gal4-VP16 FLuc = Gal4-VP16 reporter inhibition counter-screen | hit rate 3.5% among 310,000 | Potency, µM (series often up to 53.6 µM), for the others: top-dose activity, negative = inhibition, actives largely listed as inhibitors | AID 2546 | Drosophila S2 Gal4-VP16 UAS-luciferase, luminescence, 20 h;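 further: Gal4-VP16 expression switched on by copper sulfate through the metallothionein promoter; potency means the concentration at half of the fitted maximal effect; nearly all actives have a fitted effect of over 50% in size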
IL-1B inflam inh = blocks inflammasome-driven IL-1 beta release | AID 743279 | THP-1 LPS/ATP IL-1B secretion, AlphaLISA, 16 h; stronger effect = lower value | hit rate 4.7% among 360,000 | activity change, % at 57.5 µM; in the data active means activity change below about -50%; inconclusive means mostly about -30% to -49%
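THP-1 cells pretreated 1 hr with compounds (up to 57.5 uM final), then stimulated with LPS (250 ng/mL final) plus ATP (1.25 mM final); secreted IL-1B measured by AlphaLISA after 16 hr, decreased signal indicating inhibition.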
TDP1 cell CPT = growth inhibition of DT40 Tdp1-/-;hTDP1 cells with camptothecin (screen for TDP1 inhibitors) | hit rate 12% among 420,000 | Potency, µM (titrated, usually from 46.2 µM), inactives show at the top dose activity change, negative = growth inhibition, actives largely listed as inhibitors | chicken DT40 Tdp1-/-;hTDP1 cells + 20 nM CPT, ATP luminescence, 48 h; further: potency means the concentration at half of the fitted maximal effect; nearly all actives have a fitted effect of over 55% in size
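Chicken DT40 Tdp1-/- cells complemented with human TDP1, 400 cells/well, exposed to compounds plus 20 nM camptothecin for at least 48 h at 37 C; viability read as ATP content by CellTiter-Glo luminescence.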
RORgamma inh = blocks mouse ROR gamma transcriptional activity; Potency, µM (top dose mostly 53.6 µM), without a hit: at the highest dose activity change, negative = inhibition, hits mostly inhibitors; Drosophila S2 Gal4-RORgamma UAS-luciferase reporter, 20 h; P51450; hit rate 5.4% among 310,000; AID 2551; further: potency means the concentration at half of the fitted maximal effect; nearly all actives have a fitted effect of over 60% in size
Target sequence (P51450 whole entry, looked up, the tested form may be a part): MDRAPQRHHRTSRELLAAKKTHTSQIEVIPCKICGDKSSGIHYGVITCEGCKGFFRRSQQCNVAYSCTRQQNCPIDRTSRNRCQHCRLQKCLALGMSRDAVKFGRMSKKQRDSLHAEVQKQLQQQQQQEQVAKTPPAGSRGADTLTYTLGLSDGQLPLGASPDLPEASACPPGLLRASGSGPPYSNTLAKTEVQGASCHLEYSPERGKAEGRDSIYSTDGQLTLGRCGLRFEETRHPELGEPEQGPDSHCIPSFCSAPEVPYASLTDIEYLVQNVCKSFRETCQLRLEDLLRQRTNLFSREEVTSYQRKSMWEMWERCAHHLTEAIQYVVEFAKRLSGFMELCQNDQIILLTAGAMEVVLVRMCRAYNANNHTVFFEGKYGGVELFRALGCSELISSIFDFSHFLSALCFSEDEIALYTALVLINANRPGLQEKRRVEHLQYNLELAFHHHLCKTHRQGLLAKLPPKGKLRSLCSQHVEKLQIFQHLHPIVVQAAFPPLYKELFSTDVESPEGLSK
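Stably transfected Drosophila Schneider cells are the test system, with ROR gamma fused to Gal4 and luciferase under UAS control; luminescence is read after 20 hr of 700 uM copper sulfate induction at ambient temperature.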
ELG1 repair inh = blocks ELG1-dependent DNA repair in HEK293T cells. hit rate 2.3% among 330,000. Potency, µM (titrated, usually from 46.1 µM), inactives show at the top dose activity change, negative = inhibition, actives largely listed as inhibitors. HEK293T ELG1-luciferase reporter, luminescence, 16 h; DNA damage induced by 5-fluorouridine; further: potency means the concentration at half of the fitted maximal effect; nearly all actives have a fitted effect of over 55% in size
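Luminescence from the luciferase reporter, measured 30 min after ONE-Glo reagent at room temperature, was the read-out. Beforehand, 2,000 cells per well were exposed for 16 hr at 37 °C to 5-fluorouridine together with compound or vehicle.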
* hit, by the source's call; u = inconclusive; x = no result shown; [ ] = dose if it differs, or a comment. Unless noted, the call rests on the fitted dose curve; in most records, active means well fitted curve in the direction sought with a large enough effect; inconclusive means small, poorly fitted or top-dose-only effect, or another doubt; inactive means no such curve, though single readings can be large; an effect the other way counts as inactive or inconclusive. On the % scale 0 is the no-effect control and ±100 the full control effect.

SMILES	DT40 TDP1 no CPT	Gal4-VP16 FLuc	IL-1B inflam inh	TDP1 cell CPT	RORgamma inh	ELG1 repair inh
CC1(C)Cc2ccccc2C(NN=C2CCCC2)=N1	-28.6%	0.0%	-0.4	10.4%	-25.6%	-10.6%
COc1ccc(N(Cc2cccs2)C(=O)COc2ccc([N+](=O)[O-])cc2)cc1	25.9µM*	x	x	u	x	x
COc1ccc(-c2noc(CN3CCCCC3)n2)cc1OC	-14.0%	u	7.7	-6.5%	27.5%	8.3%
COc1ccc(-c2ccc3c(c2)c(-c2cccs2)c(-c2cc(OC)cc(OC)c2)n3C)cc1	23.1µM*	x	11.4	u	x	9.9%
CC(=O)NC1CC(=O)N(c2ccc3c(c2)OCCO3)C1 (stereo unspecified)	-11.0%	x	x	-0.8%	x	x
COc1cc(-c2cc(C(=O)Nc3ccc(N4CCOCC4)cc3)c3ccccc3n2)cc(OC)c1OC	1.84µM*	-6.3%	84.3	2.59µM*	-18.6%	8.2µM*
COc1ccccc1CNC(=O)C1CC(c2cccc([N+](=O)[O-])c2)=NO1 (stereo unspecified)	23.1µM*	14.5%	12.1	16.4µM*	u	-12.4%
COc1ccc(C(=O)Nc2ccc3c(c2)CCCN3C(=O)c2cccs2)c(OC)c1	11.6µM*	-2.9%	6.9	8.2µM*	u	u
Cc1cc2ccccn2c1C(=O)c1ccncc1	-11.4%	-3.2%	1.6	-9.5%	3.6%	0.5%
C/C(=N\NC(=O)c1cc(-c2cccc(OC(C)C)c2)nc2ccccc12)c1cccnc1	u	u	-2.8	10.3µM*	-127.9%	-11.0%
COc1cc2ncc3c(-c4ccccc4)nn(-c4ccc(C)cc4)c3c2cc1OC	16.4µM*	x	x	16.4µM*	x	x
CN(C)c1ccc(-c2ccc(C3C4C=CCCC4(C)C(=O)N3Cc3ccccc3)c(F)c2)cc1 (stereo unspecified)	x	-7.9%	x	x	19.4%	x
CCOc1ccc(-c2cc(OC(=O)c3ccc(F)cc3)c3c(C)oc(C)c3c(=O)c2)cc1	16.4µM*	x	x	u	x	x
CCC(=O)O[C@H](CC(=O)O)C[N+](C)(C)C	-7.9%	-2.9%	x	-2.8%	-1.1%	x
Cc1ccc(NC(=O)CN(C)C(=O)C2CCC2)cc1	-3.8%	x	13.2	4.9%	x	x
CN(Cc1nc2ccccc2n1C)S(=O)(=O)c1ccc(Cl)cc1	25.9µM*	8.7%	-17.8	u	u	u
Cc1ccc2nc(-c3ccccc3O)c(Nc3ccccc3C)n2c1	-19.8%	x	x	-25.3%	x	x
COc1ccc(OC)c(-n2c(=S)[nH]c3cc(C(=O)N(C)Cc4ccccc4)ccc3c2=O)c1	-4.7%	u	7.8	1.4%	12.6µM*	-19.5%
COc1ccc(-c2n[nH]c(=S)n2-c2ccc(C)cc2C)cc1	u	5.01µM*	41.2	u	2.82µM*	-20.8%
CCOC(=O)/C(N=Nc1sc(C(=O)OC)c(C)c1C(=O)OCC)=C(\O)CCl	14.6µM*	-4.3%	11.7	u	u	-11.9%
O=C(CCN1C(=O)/C(=C/c2ccccc2)SC1=S)N[C@@H](CO)Cc1ccccc1	10.3µM*	-6.1%	-60.8*	18.4µM*	-31.8%	-19.0%
Cc1cccc(OCC(=O)N(Cc2cccc(Cl)c2)Cc2ccco2)c1C	-82.3%	x	x	6.51µM*	x	x
Cc1cc(C)n(-c2nc(C)nc(NCc3ccccc3)n2)n1	18.4µM*	5.62µM*	15.1	25.9µM*	1.58µM*	u
COc1ccccc1Nc1nn2c(=O)c3ccc(C(=O)Nc4ccc(F)cc4)cc3nc2s1	5.8µM*	x	x	2.59µM*	x	x
COc1ccc(C(=O)Nn2c(SCC(=O)NCc3ccccc3)nc3ccccc3c2=O)cc1	-10.3%	2.8%	-7.3	0.4%	10µM*	u
SMILES	DT40 TDP1 no CPT	Gal4-VP16 FLuc	IL-1B inflam inh	TDP1 cell CPT	RORgamma inh	ELG1 repair inh
CC(C)CCNC(=O)c1cnn2c(C(F)(F)F)cc(-c3ccco3)nc12	31.6µM*	-1.1%	-1.9	11.2µM*	-10.3%	u
CCN(CC)c1cc(C)c2cc(NC(=O)/C=C/c3ccccc3OC(C)C)ccc2n1	23.1µM*	x	x	u	x	x
CCOc1cc(Cl)c(NC(C)=O)cc1OCC	-0.1%	-11.5%	-4.2	2.4%	28.2%	-23.3%
Cc1cc(C)n(-c2nc3nonc3nc2-n2nc(C)cc2C)n1	-5.6%	x	28.9	-7.5%	4.1%[0.365 µM]	-1.2%
COc1ccc(CNC(=O)C[C@H]2C(=O)N(Cc3ccccc3)C[C@@H]2Cc2ccccc2)cc1	18.4µM*	-13.0%	-15.5	u	39.0%	u
Cc1ccc(Nc2c([N+](=O)[O-])cc(C(=O)N3CC(=O)Nc4ccccc43)cc2[N+](=O)[O-])c(C)c1	u	1.3%	-11.2	14.6µM*	-27.7%	u
O=C(CCN1CCCO1)N1CCCC(Nc2cccc(F)c2)C1 (stereo unspecified)	-0.1%	x	-4.6	14.7%	x	x
C=CCOC(=O)C1=C(C)NC(=S)NC1/C=C/c1ccccc1 (stereo unspecified)	u	6.31µM*	-3.0	u	2.51µM*	u
Cn1c(=O)c2c([nH]c(=S)n2Cc2ccc(Cl)cc2)n(C)c1=O	-15.9%	u	44.8	-27.2%	12.6µM*	-6.2%
CC(SC1=NCCS1)C(=O)Nc1nnc(-c2ccc(F)cc2)s1 (stereo unspecified)	-21.8%	u	-52.8*	-8.9%	7.94µM*	u
CCOc1cc(C(=O)Nc2cc(C(=O)OC)ccc2C)ccc1OCC(=O)N1CCOCC1	-0.8%	x	6.2	-18.9%	x	0.1%
CSc1ccc(C(=O)C2CCCN(C(=O)CCCn3cncn3)C2)cc1 (stereo unspecified)	u	-13.1%	-2.1	u	-5.4%	u
Cc1cc2ccccn2c1C(=S)NC(=O)c1ccccc1	u	3.55µM*	-12.8	u	3.16µM*	16.7%
CCOC(=O)C1CSC(CC(=O)Nc2ccc(Cl)c(Cl)c2)C(=O)N1 (stereo unspecified)	-24.1%	u	1.7	-25.0%	20.5%	x
COc1cc(Br)cc(CN2CCN(c3ncccn3)CC2)c1O	u	-3.4%	9.0	-7.8%	21.0%	-11.6%
COCCN(CCOC)c1nc(C)nc2c1nc(-c1ccccc1)n2CC1CCN(C)CC1	x	-3.5%	x	x	-9.8%	x
COc1ccc(CCCn2ncc3c2nc(N)n2nc(-c4ccco4)nc32)cc1	x	-18.9%	x	x	36.7%	x
CCc1ccccc1NC(=O)CSc1nnc(COc2ccccc2Cl)o1	-26.8%	x	x	-9.7%	x	x
